Data from PubChem BioAssay (EPA / NIEHS).
Results filed as inconclusive are left out. Active and inactive are the calls of the source. How the source made its calls, unless noted: active means hit-call score of the fitted dose curve at least 0.9, where 1 is the maximum; inconclusive means response in the unintended direction; inactive means score below 0.9.

Legend:
[1] = TOX21_p53_BLA_p2_viability: Viability Assessment in the Tox21 HCT-116 p53 Agonism Beta-lactamase Assay, Phase 2 (AID 2283591);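 further: compound exposure lasted 16 h at 37 °C; actives lower the ATP signal meaning cytotoxicity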
In short: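 HCT-116 p53-bla cells (4000/well) rested 5 h at 37C, then received compounds in DMSO (217-fold dilution) for 16 h at 37C, 5% CO2. After the CCF4 read, CellTiter-Glo was added; ATP luminescence was read after 30 min at room temperature.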

[2] = TOX21_p53_BLA_p3_viability: Viability Assessment in the Tox21 HCT-116 p53 Agonism Beta-lactamase Assay, Phase 3 (AID 2283593);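 further: cells exposed to compound for 16 h before reading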
In short: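 HCT-116 cells (4000/well) rested 5 h at 37C, then got DMSO compounds by pin tool (217-fold dilution) for 16 h at 37C, 5% CO2. After the bla read, CellTiter-Glo was added and luminescence read at 30 min, room temperature.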

[3] = biological target: Cellular tumor antigen p53 (Homo sapiens) (UniProt P04637); test: TOX21_p53_BLA_p5_ratio: Tox21 HCT-116 p53 Agonism Beta-lactamase Assay, Ratio, Phase 5 (AID 2283599)
In short: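 HCT-116 cells carrying a p53-inducible beta-lactamase reporter were seeded at 4000 cells/well and dosed after 5 h with compound in DMSO (217-fold dilution). After 16 h at 37C, CCF4-AM substrate was added for 2 h, and the 460/530 nm emission ratio was scored as gain-of-signal versus DMSO.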

[4] = biological target: Cellular tumor antigen p53 (Homo sapiens) (UniProt P04637); test: TOX21_p53_BLA_p2_ratio: Tox21 HCT-116 p53 Agonism Beta-lactamase Assay, Ratio, Phase 2 (AID 2283592)
In short: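 HCT-116 cells with p53-responsive beta-lactamase reporter, 4000 cells/well, preincubated 5 h, then compound in DMSO (217-fold dilution) for 16 h at 37C. CCF4-AM substrate 2 h at room temperature; 460/530 nm emission ratio fitted upward versus DMSO.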

[5] = biological target: Cellular tumor antigen p53 (Homo sapiens) (UniProt P04637); test: TOX21_p53_BLA_p3_ratio: Tox21 HCT-116 p53 Agonism Beta-lactamase Assay, Ratio, Phase 3 (AID 2283596)
In short: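 HCT116 p53-bla cells (4000/well) given compound in DMSO (217-fold dilution) after 5 h, incubated 16 h at 37C. CCF4-AM substrate 2 h at room temperature; 460/530 nm emission ratio, gain fitted against DMSO.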

[6] = TOX21_p53_BLA_p4_viability: Viability Assessment in the Tox21 HCT-116 p53 Agonism Beta-lactamase Assay, Phase 4 (AID 2283597);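 further: hits lower the luminescence signal meaning cytotoxicity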
In short: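 HCT-116 p53-bla cells, 4000/well, dosed after 5 h attachment and incubated 16 h at 37 °C, 5% CO2. Viability from CellTiter-Glo ATP luminescence after 30 min at room temperature, taken after the beta-lactamase read; loss of signal indicates cytotoxicity.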

[7] = TOX21_p53_BLA_p5_viability: Viability Assessment in the Tox21 HCT-116 p53 Agonism Beta-lactamase Assay, Phase 5 (AID 2283600)
In short: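 HCT-116 p53 beta-lactamase reporter cells, 4000/well, were exposed to compound (pin transfer, 217-fold dilution) for 16 hours at 37C. Cellular ATP was read by CellTiter-Glo luminescence after 30 min at room temperature.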

[8] = biological target: Cellular tumor antigen p53 (Homo sapiens) (UniProt P04637); test: TOX21_p53_BLA_p4_ratio: Tox21 HCT-116 p53 Agonism Beta-lactamase Assay, Ratio, Phase 4 (AID 2283601)
In short: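 HCT116 cells carrying an inducible beta-lactamase reporter were plated at 4000 cells/well, rested 5 h, then exposed to compounds in DMSO (217-fold dilution) for 16 h at 37C. CCF4-AM substrate was loaded 2 h at room temperature; 460/530 nm emission ratio scored gain-of-signal versus DMSO.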

[9] = CCTE_Harrill_HTTr_Viability_MCF7: CCTE's 6-hour Cell Viability Assessment for the High-Throughput Transcriptomics (HTTr) Platform, in MCF-7 cells cultured in DMEM + 10% fetal bovine serum, Harrill Lab (AID 2284010; active means hit-call score of the fitted dose curve at least 0.9, where 1 is the maximum; inactive means score below 0.9)
In short: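 Cells were dosed with chemicals in an eight-point dilution series, imaged 6 hours later for propidium iodide uptake, and the endpoint was analyzed by bidirectional fitting against DMSO as negative control.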

[10] = CCTE_Harrill_HTTr_Apoptosis_MCF7: CCTE's 6-hour Apoptosis Assessment for the High-Throughput Transcriptomics (HTTr) Platform, in MCF-7 cells cultured in DMEM + 10% fetal bovine serum, Harrill Lab (AID 2284011; active means hit-call score of the fitted dose curve at least 0.9, where 1 is the maximum; inactive means score below 0.9)
In short: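 MCF-7 cells in DMEM + 10% FBS exposed 6 h to chemicals over an eight-point dilution series. Caspase-3/7 activation imaged by high-content CellEvent Green staining; fitted bidirectionally versus DMSO.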

[11] = CCTE_Harrill_HTTr_CellCount_MCF7: CCTE's Cell Proliferation Assessment for the High-Throughput Transcriptomics (HTTr) Platform, Harrill Lab (AID 2284012);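 further: count of Hoechst-stained nuclei per well by high-content imaging in MCF-7 cells; intended direction is loss of nuclei count meaning fewer cells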
In short: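 Chemicals in eight-point dilution series are added to MCF-7 cells for six hours, nuclei are stained with Hoechst and imaged, and per-well nuclei counts are fitted in both directions relative to DMSO controls.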

Measured: AC50

Sequence of Cellular tumor antigen p53 (Homo sapiens) (P04637 whole entry, looked up): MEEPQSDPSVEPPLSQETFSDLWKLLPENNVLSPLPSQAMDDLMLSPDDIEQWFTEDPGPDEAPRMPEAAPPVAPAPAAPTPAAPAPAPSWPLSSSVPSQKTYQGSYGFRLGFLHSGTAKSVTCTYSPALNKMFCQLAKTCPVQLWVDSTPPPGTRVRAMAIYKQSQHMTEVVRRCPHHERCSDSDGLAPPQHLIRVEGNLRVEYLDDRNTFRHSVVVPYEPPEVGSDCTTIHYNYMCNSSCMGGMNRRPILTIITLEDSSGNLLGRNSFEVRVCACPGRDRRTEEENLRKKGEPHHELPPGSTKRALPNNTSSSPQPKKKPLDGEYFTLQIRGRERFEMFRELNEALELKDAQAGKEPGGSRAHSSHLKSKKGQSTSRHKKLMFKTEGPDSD

CC(C)OS(C)(=O)=O
inactive: [1] | [2] | [3]

C[C@]12CC[C@H](OS(=O)(=O)O)CC1=CC[C@@H]1[C@@H]2CC[C@]2(C)C(=O)CC[C@@H]12
not listed: [1] | [9] | [10] | [11]
inactive: all other assays above

N#CNC#N
inactive: [1] | [6] | [7] | [8]

CNC(C)(C)Cc1ccccc1
inactive: [1] | [3] | [7] | [8]

O=C(O)CCCO
inactive: [4] | [2] | [5] | [6] | [3]

CCCCCCCCCCCCN=C(N)N
not listed: [1]
inactive: all other assays above

Oc1ccc2c3c1O[C@H]1[C@@H](O)C=C[C@H]4[C@H](C2)NCC[C@@]341
inactive: [4] | [2] | [5] | [6] | [3] | [7]

CCN(C(C)=O)c1cccc(-c2ccnc3c(C#N)cnn23)c1
inactive: [1] | [3] | [7] | [8]

C[C@]12CC[C@H]3[C@@H](CC=C4C[C@@H](O)CC[C@@]43C)[C@@H]1CC[C@@H]2O
active: [2] 43.5 µM
inactive: [4] | [5] | [6] | [3] | [7]
